Assay outcomes deposited in PubChem by National Center for Advancing Translational Sciences (NCATS).
PNC assembly inh – inhibitors of perinucleolar compartment assembly | PC3M PTB-GFP, PNC prevalence imaging, 16 h; hits give low values | activity change (PNC), negative = inhibition, % at 10 µM | 3.1% of 140,000 active | AID 2417;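 active = readout at or below -70, meaning at least 70% loss of cells showing the perinucleolar compartment, a nuclear body marking cancer cells; inconclusive = readout between -30 and a set limit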;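 note: plate controls were DMSO wells for no effect and camptothecin positive control wells for full effect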
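Read-out is percentage of cells bearing a perinucleolar compartment, from automated 20x imaging of fixed, Hoechst-stained PC3M PTB-GFP cells. Cells were seeded 4 h, then exposed 16 h to compound (23 nl of library stock) in duplicate plates.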
HTT ATP protect – protects HTT-Q103 PC12 cells, measured by ATP | AID 1471 | 0.14% of 230,000 active | PC12 HTT-Q103 induced, cytoprotection, ATP luminescence, 40 h | Potency, µM (highest dose often 56.4 µM), without a hit: cytoprotection (ATP increase), actives largely listed as activators; note: potency is the fitted concentration of half-maximal effect; % of control where 0% means no effect; nearly all actives have a fitted effect of over 45% in size
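Compounds were screened for protection of PC12 cells against cell death after tebufenozide induction (100 nM final) of mutant Huntingtin exon 1 (Q103) fused to GFP.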
HPGD inh – blocks human HPGD enzyme activity. P15428. purified HPGD, NADH fluorescence kinetic, PGE2 substrate. Potency, µM, inactives show at the top dose activity change, negative = inhibition, usual class: inhibitors. 4.3% of 150,000 active. AID 894; active = well fitted inhibition curve with a large enough effect, not every such curve was filed as active; inconclusive = small, poorly fitted or top-dose-only effect, or another doubt; inactive = no such curve, though single readings can be large or run the other way; note: potency is the fitted concentration of half-maximal effect; % is set by controls: 0 for no effect and ±100 for the full control effect
Target sequence (P15428 whole entry, looked up): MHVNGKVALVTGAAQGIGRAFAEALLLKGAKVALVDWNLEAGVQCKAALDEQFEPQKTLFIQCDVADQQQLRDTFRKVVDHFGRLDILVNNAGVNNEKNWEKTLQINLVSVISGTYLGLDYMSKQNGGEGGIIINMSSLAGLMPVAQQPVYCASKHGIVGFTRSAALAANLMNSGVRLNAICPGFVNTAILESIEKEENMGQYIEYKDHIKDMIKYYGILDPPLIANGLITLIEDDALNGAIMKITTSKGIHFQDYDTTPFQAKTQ
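20 nM HPGD preincubated 15 min at room temperature with compound in 50 mM Tris-HCl pH 8, 0.01% Tween 20. Started with 1 mM NAD+ and 30 uM prostaglandin E2; NADH fluorescence (360/450 nm) read 5 times over 30-s intervals, last minus first.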
CBFb RUNX1 block – CBF-beta/RUNX1 interaction disruption. Q01196+Q13951. AlphaScreen CBFb-His/RUNX1-biotin binding, biochemical. Potency, µM (highest dose often 59.8 µM), for the others: top-dose activity, negative = inhibition, hits mostly inhibitors. 230,000 tested, under 10 active. AID 1477; note: % of control where 0% means no effect
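AlphaScreen proximity signal reports loss of binding between His-tagged CBF-beta and biotin-labelled RUNX1, each at 30 nM. Proteins are pre-associated for 20 minutes, compounds added for 15 minutes, then beads for 90 minutes, all at ambient temperature.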
ALDH1A1 inh – inhibitors of human aldehyde dehydrogenase 1A1. Potency, µM (series often up to 75.3 µM), for the others: at the top dose activity, negative = inhibition, hits mostly inhibitors. 7.3% of 220,000 active. Purified ALDH1A1, NADH fluorescence, propionaldehyde substrate; active = well fitted inhibition curve with a large enough effect, not every such curve was filed as active; inconclusive = small, poorly fitted or top-dose-only effect, or another doubt; inactive = no such curve, though single readings can be large or run the other way;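 note: potency is the fitted concentration of half-maximal effect; plate controls were no enzyme wells and a reference inhibitor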
Target sequence (P00352 whole entry, looked up): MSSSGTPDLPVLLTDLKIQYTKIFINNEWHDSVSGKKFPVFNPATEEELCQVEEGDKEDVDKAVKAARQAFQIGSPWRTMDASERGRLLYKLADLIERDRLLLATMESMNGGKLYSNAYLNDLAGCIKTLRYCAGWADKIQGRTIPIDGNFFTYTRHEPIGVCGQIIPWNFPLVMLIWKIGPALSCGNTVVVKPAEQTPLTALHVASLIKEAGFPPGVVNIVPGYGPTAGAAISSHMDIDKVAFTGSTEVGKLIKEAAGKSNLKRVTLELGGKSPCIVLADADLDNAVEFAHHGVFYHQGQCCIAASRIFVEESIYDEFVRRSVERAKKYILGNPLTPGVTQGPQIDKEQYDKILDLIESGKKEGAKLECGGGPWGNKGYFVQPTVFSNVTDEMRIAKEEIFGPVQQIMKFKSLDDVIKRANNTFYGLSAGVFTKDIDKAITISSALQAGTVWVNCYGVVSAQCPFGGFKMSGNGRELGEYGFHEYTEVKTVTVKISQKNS
HTT aggregate – reduces HttQ103-GFP aggregates in PC12 cells. PC12 HttQ103-GFP aggregates, Acumen cytometry, 40 h. 1.1% of 220,000 active. Potency, µM (doses to about 46.1 µM), without a hit: at the highest dose activity change, negative = inhibition, usual class: inhibitors; note: potency is the fitted concentration of half-maximal effect; % is set by controls: 0 for no effect and ±100 for the full control effect; nearly all actives have a fitted effect of over 60% in size
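Inducible Q103 Huntingtin exon 1–GFP PC12 line, 1500 cells/well in phenol red free DMEM with 5% equine and 5% calf serum. Tebufenozide 100 nM induced expression; compounds titrated; aggregates quantified by cytometry.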
* marks the source's active call; other numbers are inactive results; ? = inconclusive; / = no result given; ! = repeats disagree; [ ] = dose if it differs, or a comment. A selection: hits, their analogues and other compounds. The true share with any hit is near 11%. Unless noted, calls come from the whole dose curve; as a rule, active = well fitted curve in the direction sought with a large enough effect; inconclusive = small, poorly fitted or top-dose-only effect, or another doubt; inactive = no such curve, though single readings can be large; an effect the other way counts as inactive or inconclusive.

SMILES	PNC assembly inh	HTT ATP protect	HPGD inh	CBFb RUNX1 block	ALDH1A1 inh	HTT aggregate
CO[C@H]1C=CO[C@@]2(C)Oc3c(C)c(O)c4c(O)c(c(C=NN5CCN(C)CC5)c(O)c4c3C2=O)NC(=O)C(C)=CC=C[C@H](C)[C@H](O)[C@@H](C)[C@@H](O)[C@@H](C)[C@H](OC(C)=O)[C@@H]1C	-115*	/	25µM*	?	?	0%
Cn1c(=O)c2c(nc(C(=N)SCC(=O)O)n2C)n(C)c1=O	/	-10%[10 µM]	-27%	/	-13%[13.5 µM]	/
O=C(CN1CCCC1)N1c2ccccc2Sc2ccc(C(F)(F)F)cc21	17	13%[1.9 µM]	-12%	17%	4%	-15%
O=C(c1ccco1)N(Cc1ccccc1)c1cccc([N+](=O)[O-])c1	/	-127%	/	8%	20µM*	?
Cc1ccc(C)c(S(=O)(=O)NCc2cccnc2)c1	?	13%[10 µM]	-8%	0%	-1%	-3%
CCN(CC)C(=O)CC(c1ccccc1)c1ccco1 (centres undefined)	-1	1%	16µM*	-2%	-11%	-2%
S=c1[nH]nc(-c2ccccc2)n1/N=C/c1ccc(-c2ccccc2Cl)o1	-100*	/	3.2µM*	?	7%	18%
Cn1cnc([N+](=O)[O-])c1S(=O)(=O)c1cccc(Cl)c1	197	/	-10%	-3%	?	5.6µM*
COc1ccc2c(c1)C(=O)[C@@H](O)[C@H](c1ccc(OC)c(Br)c1)O2	-115*	-65%	?	8%	13%	-19%
O=C(Cc1coc2cc3c(cc12)CCC3)NC1CCCCCCC1	-23	-8%[1.9 µM]	14µM*	0%	0%	9%
CCN(CC)C(=O)CSc1ncnc2c1nnn2-c1ccc(F)cc1	21	0%	-17%	3%	?	?
COc1ccc(/C=C(\C#N)C(=O)Nc2cccnc2)cc1	23	9%[10 µM]	-30%	8%	-13%	-3%
O=S(=O)(NCc1ccc(Cl)cc1Cl)c1ccc(N2CCOCC2)nc1	/	7%[10 µM]	/	2%	27%	12%[9.22 µM]
O=C(O)COc1nn(Cc2ccccc2)c2ccccc12	/	-6%	/	/	/	7%
CCOC(=O)CCN1C(=O)[C@H]2[C@H]3[C@H](O)[C@H](O)C/C(=N/OCC(C)C)[C@@H]3CC[C@@H]2C1=O	/	1%[10 µM]	/	1%[13.1 µM]	12%[13.5 µM]	/
Cc1ccccc1C(=O)Nc1cccc(C(=O)N/N=C/c2cc(Cl)cc([N+](=O)[O-])c2O)c1	/	-8%	/	1%	1.3µM*	2.8µM*
CC1=CC(C)(C)Nc2ccc(OC(=O)CN3C(=O)c4cccc5cccc(c45)C3=O)cc21	40	-114%	-21%	?	11µM*	?
CCN(CC)CC[n+]1ccc2c(C)c3[nH]c4ccccc4c3c(C)c2c1	/	-36%[10 µM]	-6%	/	2%[13.5 µM]	/
CC(=O)Oc1ccccc1N(C(C)=O)S(=O)(=O)c1ccc2ccccc2c1	/	7%[10 µM]	/	-9%	-3%	4%[9.22 µM]
COc1cc2[nH]c(=S)nc(NCCC(C)C)c2cc1OC	/	-7%	/	22%	?	-16%
Cc1ccc(-n2cccc2/C=C2/C(=N)N3C(=NC2=O)SN=C3S(C)(=O)=O)cc1Cl	0	9%[10 µM]	-15%	-8%	18µM*	-6%
CC(=O)OCC1OC(C#CCCc2ccccc2)C=CC1OC(C)=O (centres undefined)	/	-1%[10 µM]	/	-8%[13.1 µM]	?	/
COC(=O)NC1CSCC1OC(=O)CN1C(=O)c2ccccc2C1=O (centres undefined)	-85*	12%[1.9 µM]	-6%	-5%	2%	10%
Cc1ccc2ncccc2c1NS(=O)(=O)c1ccccc1	-16	-20%	-7%	0%	32µM*	?
Cc1nn(CCC(=O)NNC(=S)Nc2ccc(Cl)cc2)c(C)c1[N+](=O)[O-]	115	6%[10 µM]	-20%	0%	22µM*	-14%
SMILES	PNC assembly inh	HTT ATP protect	HPGD inh	CBFb RUNX1 block	ALDH1A1 inh	HTT aggregate
COc1cccc(-c2cc(C(=O)N3CCCc4ccccc43)no2)c1	32	10%[10 µM]	-10%	23%	?	21%
O=C(Cn1nnc(-c2ccccc2-n2cnnn2)n1)N1CCCCC1	14	3%[10 µM]	-9%	2%	-8%	-2%
COc1cc(N=c2ssnc2Cl)cc(OC)c1OC	?	-85%	2.2µM*	-23%	2.8µM*	-30%
COCCCNC(=O)CN(C1CCCCC1)S(=O)(=O)c1ccc(C)cc1	-14	9%[10 µM]	-2%	-2%	14µM*	19%
COc1ccc2[nH]c3c(NCCC4=CCCCC4)ncnc3c2c1	/	-156%	/	-4%	?	13µM*
CCC(C)NC(=O)[C@H](CSCc1ccccc1)N1Cc2ccccc2C1=O (some centres undefined)	-82*	/	-7%	10%[2.36 µM]	-5%	3%
Cc1ccc(/C=C/C(=O)NCc2ccc(S(N)(=O)=O)cc2)o1	/	-17%	/	-1%	1.8µM*	1%[9.22 µM]
CCOC(=O)OCC1OC(C#Cc2ccc(C(C)(C)C)cc2)C=CC1OC(=O)OCC (centres undefined)	/	-19%[10 µM]	/	8%[13.1 µM]	-8%[13.5 µM]	/
CCn1nnnc1SCC(=O)Nc1ccc2c(c1)OCO2	-26	13%[10 µM]	3%	1%	2%	-2%
COC(=O)C1C2C=CC(C3CC23)C1C(=O)OCC(=O)c1ccccc1 (centres undefined)	22	8%	-15%	-1%	-18%	2%
COc1cccc(-n2c(C)nnc2SCC(=O)Nc2ccccc2N2CCOCC2)c1	-3	-13%	-4%	-1%	1%	-4%
Cc1ccc2c(c1)[nH]c1c(N3CCN(Cc4ccccc4)CC3)ncnc12	-12	-85%[0.074 µM]	?	?	?	7.1µM*
Cc1cccc(NC(=O)c2cccc(N3C(=O)C4C5CCC(C5)C4C3=O)c2)c1C (centres undefined)	66	-12%	-7%	3%	3%	9%
Cc1ccc(/C=C/C(=O)NCC2COc3ccccc3O2)o1 (centres undefined)	/	-16%	/	-5%	6.3µM*	-1%
C[C@H]1C(O)[C@@]23CCC4C5(C=[N+](CCO)C[C@]4(C)CCC5)C2C[C@@H]1C3 (some centres undefined)	/	-13%	-3%	-6%	-4%	/
COc1ccccc1/C=C1\CCCC2=C1Nc1nnnn1C2c1ccccc1OC (centres undefined)	-1	0%[10 µM]	-16%	-1%	25µM*	12%[9.22 µM]
O=S(=O)(CCc1ccccc1)c1nnnn1C1CCCCC1	/	?	0%	2%	-13%	/
CCOC(=O)COc1ccc(S(=O)(=O)NCCC2=CCCCC2)cc1	?	4%[0.074 µM]	-10%	4%	32µM*	-11%
